Measurements as given in article PMC5540273 (PLoS ONE, 2017).

Key:
Conditions in all cases: concentration: 1 μM, replicates: in singlicate; n = 1
TSSK3 = system: TSSK3
TTK = system: TTK
TXK = system: TXK
[1] = system: TYK2(JH1domain-catalytic)
[2] = system: TYK2(JH2domain-pseudokinase)
TYRO3 = system: TYRO3
ULK1 = system: ULK1
ULK2 = system: ULK2
ULK3 = system: ULK3
VEGFR2 = system: T1, VEGFR2
T1 construct: gene KDR

VPS34 = system: T2, VPS34
T2 construct: gene PIK3C3

VRK2 = system: VRK2
WEE1 = system: WEE1
WEE2 = system: WEE2
WNK1 = system: WNK1
WNK2 = system: WNK2
WNK3 = system: WNK3
WNK4 = system: WNK4
YANK1 = system: T3, YANK1
T3 construct: gene STK32A

YANK2 = system: T4, YANK2
T4 construct: gene STK32B
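Also: KINOMEscan kinase panel screen.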

| Structure (SMILES) | %Inh (TSSK3) | %Inh (TTK) | %Inh (TXK) | %Inh [1] | %Inh [2] | %Inh (TYRO3) | %Inh (ULK1) | %Inh (ULK2) | %Inh (ULK3) | %Inh (VEGFR2) | %Inh (VPS34) | %Inh (VRK2) | %Inh (WEE1) | %Inh (WEE2) | %Inh (WNK1) | %Inh (WNK2) | %Inh (WNK3) | %Inh (WNK4) | %Inh (YANK1) | %Inh (YANK2) |
| --- | --- | --- | --- | --- | --- | --- | --- | --- | --- | --- | --- | --- | --- | --- | --- | --- | --- | --- | --- | --- |
| O=C(c1ccc(-c2cc(-c3c[nH]nc3-c3ccccn3)ccn2)cc1)N1CCOCC1 [GW812171] | 0% | 0% | 11% | 0% | 21% | 0% | 14% | 38% | 3% | 0% | 9% | 23% | 0% | 0% | 2% | 9% | 4% | 0% | 0% | 63% |
| Cc1nnc(-c2ccc3ncc(-c4ccc(S(C)=O)cc4)n3c2)o1 (centres unmarked) | 0% | 0% | 0% | 5% | 2% | 9% | 2% | 18% | 5% | 0% | 27% | 0% | 0% | 13% | 0% | 1% | 0% | 7% | 0% | 0% |
| Cl.Nc1ncnc2occ(-c3ccc(NC(=O)Nc4cc(C(F)(F)F)ccc4F)cc3)c12 [SB-707548] | 11% | 35% | 0% | 0% | 12% | 0% | 0% | 0% | 19% | 99.8% | 5% | 0% | 10% | 6% | 4% | 11% | 28% | 13% | 0% | 17% |
| CCc1nc(-c2cccc(C)c2)c(-c2ccnc(NCc3ccccc3)c2)s1 | 1% | 12% | 0% | 0% | 0% | 0% | 0% | 8% | 0% | 0% | 3% | 0% | 0% | 25% | 0% | 12% | 0% | 0% | 0% | 2% |
| O=C(NCCCN1CCOCC1)c1cccc(Nc2nccc(Nc3ccc(Oc4ccccc4)cc3)n2)c1 [GW663929] | 10% | 21% | 0% | 30% | 44% | 5% | 1% | 2% | 11% | 13% | 0% | 17% | 31% | 0% | 11% | 14% | 33% | 0% | 0% | 0% |
| Nc1nccc(-c2c(-c3ccc(F)cc3)ncn2C2CCN(CC(F)(F)F)CC2)n1 [SB-236560] | 67% | 0% | 0% | 14% | 82% | 0% | 0% | 30% | 10% | 0% | 58% | 31% | 0% | 0% | 0% | 17% | 35% | 0% | 22% | 0% |
| O=c1cc(N2CCOCC2)nc2n(Cc3cccc(Cl)c3Cl)c(C3CC3)nn12 [GSK2358994] | 0% | 0% | 7% | 11% | 0% | 35% | 0% | 10% | 0% | 0% | 100% | 0% | 0% | 0% | 0% | 0% | 0% | 0% | 0% | 0% |
| c1ccc(-c2cc(-c3c[nH]nc3-c3ccccn3)ccn2)cc1 [GW576604] | 2% | 0% | 0% | 13% | 26% | 0% | 0% | 0% | 0% | 0% | 18% | 2% | 2% | 0% | 0% | 18% | 0% | 11% | 12% | 0% |
| O=c1cc(N2CCOCC2)nc2n(Cc3cccc(F)c3)ccn12 [GSK2297430] | 0% | 0% | 4% | 13% | 2% | 12% | 0% | 0% | 0% | 0% | 93.9% | 0% | 0% | 9% | 0% | 12% | 8% | 3% | 7% | 14% |
| Cc1c(Cn2c(C)nn3c(=O)cc(N4CCOC(C)C4)nc23)cccc1C(F)(F)F (centres unmarked) [GSK2344444] | 0% | 6% | 0% | 13% | 0% | 0% | 34% | 0% | 15% | 0% | 48% | 0% | 10% | 0% | 4% | 0% | 2% | 0% | 0% | 0% |
